Screening data: PubChem BioAssay, National Center for Advancing Translational Sciences (NCATS)
In the library only some 5.2% were active in any assay of this set; here they are far more common.
Tau fluor counter – counter-screen for tau fibril formation inhibitors; Potency, µM (titrated, usually from 57.7 µM), for the others: top-dose activity change, negative = decrease; 0.93% of 280,000 active; AID 1463; tau K18 P301L Alexa594 fluorescence, heparin fibrillization; further: potency means the concentration at half of the fitted maximal effect; nearly all actives have a fitted effect of over 55% in size
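Human K18 P301L tau (15 uM unlabeled plus 0.24 uM Alexa 594-labeled, final) in 100 mM sodium acetate pH 7 was mixed with compound and 20 uM heparin and incubated 6 hr at 37 C.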
Tau fibril ThT – tau fibrillization inhibition (ThT binding); AID 1460; Potency, µM (series often up to 57.4 µM), for the others: top-dose activity, negative = inhibition, hits mostly inhibitors; recombinant tau K18 P301L (four-repeat tau fragment), heparin-induced fibrillization, ThT fluorescence; P10636; 2.1% of 270,000 active; further: potency means the concentration at half of the fitted maximal effect; nearly all actives have a fitted effect of over 55% in size
Target sequence (P10636 561-689 P618L limits assumed): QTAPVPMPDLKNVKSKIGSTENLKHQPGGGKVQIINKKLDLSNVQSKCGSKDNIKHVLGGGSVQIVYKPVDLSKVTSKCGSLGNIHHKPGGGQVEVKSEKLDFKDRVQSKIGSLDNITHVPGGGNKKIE
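K18 P301L tau (15 uM + 0.24 uM Alexa 594-tagged), heparin 20 uM, NaOAc pH 7, 6 h 37 C; ThT 30 uM, 1 h RT, ex 450/em 510 nm.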
Coupling enz – inhibits coupling enzyme system, counter-screen for aldolase hits. coupling enzyme system counterscreen, AmpLite Red fluorescence. activity change, negative = inhibition, % at 58.2 µM, hits read low. 0.67% of 290,000 active. AID 2472; in the data active means activity change below about -30%
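Compounds tested against the coupling enzymes alone at 57.5 uM final; readout was AmpLite Red fluorescence (525/598 nm) after 20 min at RT.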
Tau fibril FP – tau fibrillization inhibition (FP). K18 P301L tau heparin fibrillization, Alexa594 FP, 6 h. 0.39% of 280,000 active. Potency, µM (titrated, usually from 57.7 µM), for inactives: top-dose activity, negative = inhibition, most hits filed as inhibitors. P10636; further: potency means the concentration at half of the fitted maximal effect; nearly all actives have a fitted effect of over 55% in size
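Compound effects on tau fibrillization are measured by Alexa 594 fluorescence polarization (ex 555, em 632 nm). K18 P301L tau is used at 15 uM with 0.24 uM labeled tracer, and 20 uM heparin induces aggregation over 6 hr at 37 C.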
Sfp inh – inhibitors of Bacillus subtilis Sfp phosphopantetheinyl transferase. Q9F4F7. Biochemical Sfp PPTase activity, qHTS. Potency, µM, for the others: largest response in the series, negative = inhibition, usual class: inhibitors. 3.5% of 310,000 active;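 further: the enzyme is Sfp with the accession as filed and its product quenches rhodamine fluorescence; potency means the concentration at half of the fitted maximal effect; 0% = enzyme reaction without inhibitor and -100% = no enzyme wells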
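Compounds were incubated with enzyme (final 15 nM) for 15 min at room temperature before substrate addition started the reaction. Fluorescence at 525 nm excitation, 598 nm emission was recorded immediately and after 30 minutes.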
* marks the source's active call; other numbers are inactive results; [ ] = remark or other dose. Unless noted, the call rests on the fitted dose curve; in most records, active means well fitted curve in the direction sought with a large enough effect; inconclusive means small, poorly fitted or top-dose-only effect, or another doubt; inactive means no such curve, though single readings can be large; an effect the other way counts as inactive or inconclusive. Unless noted, on the % scale 0 is the no-effect control and ±100 the full control effect.

`CCC(C)(C)c1ccc(OCCCC[n+]2ccccc2)c(C(C)(C)CC)c1` gave Tau fluor counter -5.7%, Tau fibril ThT inconclusive, Coupling enz 0.8, Tau fibril FP -6.3% and Sfp inh 50.1µM*.
For COc1cccc(NC(=O)CCc2nnc3n(CC(C)C)c(=O)c4ccccc4n23)c1 the results were Tau fluor counter -6.6%, Tau fibril ThT 1.4% and Tau fibril FP -2.3%.
`CCC/C=C1/CCCOC(C(=O)NCC2CC2)(C(F)(F)F)C1` (stereo not drawn) gave Coupling enz 1.8 and Sfp inh 9.6%.
`CCCc1c(C)[nH]c2ccc(C(=O)O)cc2c1=S` gave Tau fluor counter -5.0%, Coupling enz -7.9, Tau fibril FP -13.5% and Sfp inh 25.1µM*.
Cc1ccc(-n2cccc2/C=C2/C(=N)N3C(=NC2=O)SN=C3S(C)(=O)=O)cc1Cl was read as Tau fluor counter 1.5%, Tau fibril ThT inconclusive, Coupling enz 14.2, Tau fibril FP 8.8% and Sfp inh 89.1µM*.
Screening Cc1c(Br)cc(C(=O)O)c(C)c1C returned Tau fluor counter 10.5%, Tau fibril ThT -1.4%, Coupling enz 3.4, Tau fibril FP 7.6% and Sfp inh 10.3%.
For COC1=C(Nc2ccc(C)cc2)C(=O)c2ccccc2C1=O the results were Tau fluor counter inconclusive, Tau fibril ThT 8.91µM*, Coupling enz -32.1*, Tau fibril FP inconclusive and Sfp inh -26.0%.
`Cc1cccc(C)c1OCCCn1c(CCNC(=O)C2CCCCC2)nc2ccccc21` gave Tau fluor counter -18.6%, Tau fibril ThT inconclusive and Tau fibril FP -4.0%.
Screening COC(=O)C(C(C)=O)C1=C/C(=N\S(=O)(=O)c2ccc(C)cc2)c2ccccc2C1=O (stereo not drawn) returned Tau fluor counter inconclusive, Tau fibril ThT 31.6µM*, Coupling enz -33.4*, Tau fibril FP inconclusive and Sfp inh inconclusive.
For CCOc1ccccc1C(=O)N/N=C/c1cccc2cccnc12 the results were Tau fluor counter -14.3%, Tau fibril ThT inconclusive, Coupling enz -8.4, Tau fibril FP -7.3% and Sfp inh 89.1µM*.
`COc1ccc(/C=N/NC(=S)NC2CCS(=O)(=O)C2)cc1OC` (stereo not drawn) gave Tau fluor counter -16.3%, Tau fibril ThT -16.7%, Coupling enz 0.3, Tau fibril FP 2.0% and Sfp inh 56.2µM*.
For CCn1c(CN2CCOCC2)nc2cc(NC(=O)c3ccc([N+](=O)[O-])cc3)ccc21 the results were Tau fluor counter -3.1%, Tau fibril ThT -8.8% and Tau fibril FP -1.9%.
`CCOC(=O)N1CCc2c(sc3c2C(=O)NC(c2ccccc2)N3)C1` (stereo not drawn) gave Tau fluor counter -27.9%, Tau fibril ThT 28.2µM*, Coupling enz -29.6, Tau fibril FP inconclusive and Sfp inh 56.2µM*.
For CNc1nc2[nH]c(=O)c3c(c2s1)OC(N)=C(C#N)C3c1cccc(F)c1 (stereo not drawn) the results were Tau fluor counter 0.6%, Tau fibril ThT 1.5%, Coupling enz -50.7*, Tau fibril FP -3.1% and Sfp inh 79.4µM*.
Screening CCn1c(=O)cc(SCC(=O)NCCc2cccc(C)c2)c2ccccc21 returned Tau fluor counter -23.1%, Tau fibril ThT inconclusive and Tau fibril FP 0.6%.
For COC(=O)c1ccc(NC(=O)C(=O)NCCc2sc(-c3cccc(F)c3)nc2C)cc1 the results were Tau fluor counter 1.2%, Tau fibril ThT inconclusive and Tau fibril FP 1.1%.
O=C1c2ccccc2-c2onc3ccc(NCCCn4ccnc4)c1c23 was read as Tau fluor counter inconclusive, Tau fibril ThT 11.2µM*, Coupling enz -16.9, Tau fibril FP 20µM* and Sfp inh -1.3%.
`C=CCn1c(-c2ccccc2)n[nH]c1=S` gave Tau fluor counter -13.9%, Tau fibril ThT -5.6%, Coupling enz -7.3, Tau fibril FP 4.3% and Sfp inh 5.01µM*.
Cc1ccc2c(c1Br)C(O)(CC(=O)c1ccc(F)cc1)C(=O)N2 (stereo not drawn) was read as Tau fluor counter -5.3%, Tau fibril ThT -6.2% and Tau fibril FP -4.1%.
CCOc1ccc(S(=O)(=O)Nc2ncn[nH]2)cc1 was read as Coupling enz 0.9 and Sfp inh 16.9%.
For CCn1cc(S(=O)(=O)c2ccc(C)cc2C)c(=O)c2cc(F)c(N3CCCCC3)cc21 the results were Tau fluor counter -11.4%, Tau fibril ThT -12.7% and Tau fibril FP -3.6%.
O=S(=O)(Nc1ccc(O)c(Sc2nc3ccccc3s2)c1)c1cc(Cl)ccc1Cl was read as Tau fluor counter 10µM*[quencher], Tau fibril ThT inconclusive and Tau fibril FP inconclusive.
`CC(C)(C)C(=O)NNC(=O)c1cnccn1` gave Tau fluor counter -0.4%, Tau fibril ThT -2.7%, Coupling enz 2.4, Tau fibril FP -0.3% and Sfp inh 79.4µM*.
Screening COc1ccc(C=O)cc1OS(=O)(=O)c1ccc(NC(C)=O)cc1 returned Tau fluor counter 6.0%, Tau fibril ThT 9.0%, Coupling enz 5.9, Tau fibril FP 11.9% and Sfp inh 11.4%.
For O=C(Nc1ccncc1)c1ccc(Cl)cc1 the results were Coupling enz -2.6 and Sfp inh 11.2%.
For OCCN(Cc1ccccc1)Cc1cccc(Cl)c1Cl the results were Tau fluor counter -15.5%, Tau fibril ThT -19.8%, Coupling enz -2.2, Tau fibril FP -6.9% and Sfp inh inconclusive.
`O=C(CC(c1ccc(F)cc1)c1ccco1)N1CCCC1` (stereo not drawn) gave Tau fluor counter 4.4%, Tau fibril ThT inconclusive, Coupling enz 4.5, Tau fibril FP -5.7% and Sfp inh 31.6µM*.
`CC[C@H](C)[C@H](NC(=O)[C@H](C)NC(=O)[C@@H](N)C(C)C)C(=O)N[C@H](C(=O)N[C@H](C(=O)N[C@@H](CC(C)C)C(=O)N[C@H](C(=O)N[C@@H](CCCCN)C(=O)O)C(C)C)C(C)C)[C@@H](C)O` gave Coupling enz 3.4 and Sfp inh -2.1%.
`Cc1cc(-c2ccc(S(=O)(=O)Nc3cc(Cl)ccc3C)s2)on1` gave Tau fluor counter -28.5%, Tau fibril ThT -3.0% and Tau fibril FP inconclusive.
COC(=O)[C@@]1(Cc2ccccc2)[C@H]2c3cc(C(=O)N(C)C)n(Cc4ccccc4)c3C[C@H]2CN1C(=O)c1ccccc1 was read as Tau fluor counter -8.4%, Tau fibril ThT -15.4%, Coupling enz 2.2, Tau fibril FP 1.3% and Sfp inh -4.1%.
Screening COCCNCC(=O)Nc1ccc(C)c(S(=O)(=O)N2CCCCC2)c1 returned Tau fluor counter -14.1%, Tau fibril ThT -6.9%, Coupling enz -0.9, Tau fibril FP -7.4% and Sfp inh -7.6%.
